# Screening data deposited in PubChem BioAssay by National Center for Advancing Translational Sciences (NCATS).
# Sampled rows, rich in hits. Any-hit rate of the full collection: about 10%.
# SW480 rereplic – A quantitative high throughput screen for small molecules that induce DNA re-replication in SW480 colon adenocarcinoma cells; SW480 DNA re-replication, Hoechst DNA content imaging, 48 h; Potency, µM (highest dose often 46.1 µM), hits mostly activators; hit rate 1.8% among 340,000; AID 624297, 2012; further: nearly all actives have a fitted effect of over 55% in size
#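 Image-based read-out: total Hoechst fluorescence of nuclei (405 nm excitation, 500-530 nm emission), with hits raising the fraction of high-intensity nuclei. SW480 colon cells incubated 48 hr with compounds at 37 C.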
# Gal4-VP16 FLuc – VP16 counterscreen qHTS for inhibitors of ROR gamma transcriptional activity | Drosophila S2 Gal4-VP16 UAS-luciferase, luminescence, 20 h | Potency, µM (top dose mostly 53.6 µM), hits mostly inhibitors | hit rate 3.5% among 310,000 | AID 2546, 2010;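 further: Gal4-VP16 expression switched on by copper sulfate through the metallothionein promoter; nearly all actives have a fitted effect of over 50% in size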
# RORgamma inh – qHTS for inhibitors of ROR gamma transcriptional activity; Nuclear receptor ROR-gamma (Mus musculus), P51450; Drosophila S2 Gal4-RORgamma UAS-luciferase reporter, 20 h; Potency, µM (doses to about 53.6 µM), most hits filed as inhibitors; hit rate 5.4% among 310,000; further: nearly all actives have a fitted effect of over 60% in size
# Target sequence (P51450 whole entry, looked up, the tested form may be a part): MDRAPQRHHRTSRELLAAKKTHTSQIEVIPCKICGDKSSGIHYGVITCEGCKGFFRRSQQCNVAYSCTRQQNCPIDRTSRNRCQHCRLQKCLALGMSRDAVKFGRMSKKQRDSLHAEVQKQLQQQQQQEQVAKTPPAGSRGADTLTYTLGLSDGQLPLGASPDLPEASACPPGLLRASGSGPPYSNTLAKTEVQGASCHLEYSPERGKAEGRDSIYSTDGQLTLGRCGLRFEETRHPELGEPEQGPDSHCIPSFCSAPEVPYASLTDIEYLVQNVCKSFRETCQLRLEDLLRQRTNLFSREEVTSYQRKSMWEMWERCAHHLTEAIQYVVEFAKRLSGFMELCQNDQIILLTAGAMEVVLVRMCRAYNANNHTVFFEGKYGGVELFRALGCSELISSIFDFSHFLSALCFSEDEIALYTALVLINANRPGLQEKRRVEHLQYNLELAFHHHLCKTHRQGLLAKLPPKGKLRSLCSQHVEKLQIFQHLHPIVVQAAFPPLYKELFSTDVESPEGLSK
#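 Schneider cells (Drosophila), stable Gal4 DBD–ROR gamma + UAS-luc; 1 hr cmpd preincubation; Cu2+ induction 700 uM final; 20 hr ambient; luminescence.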
# KB-3-1 cytotox – qHTS assay for MDR1-selective chemotherapeutics: Primary screen using the parental adenocarcinoma cell KB-3-1 | KB-3-1 viability, CellTiter-Glo ATP luminescence, 72 h | Potency, µM (top dose mostly 46.1 µM), actives largely listed as cytotoxic | hit rate 1.4% among 400,000 | AID 1347075, 2019; further: nearly all actives have a fitted effect of over 60% in size
#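 Luminescent ATP read-out (CellTiter-Glo) measures survival of drug-naive KB-3-1 cells after 72 h compound exposure at 37 °C. Titration series was screened from lowest to highest concentration, with DMSO vehicle plates as background controls.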
# KB-V1 cytotox – qHTS assay for MDR1-selective chemotherapeutics: Primary screen using the drug-selected MDR subline cells KB-V1; Potency, µM (titrated, usually from 46.1 µM), usual class: cytotoxic; hit rate 3.4% among 400,000; KB-V1 MDR cells viability, CellTiter-Glo, 72 h; further: nearly all actives have a fitted effect of over 60% in size
#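 Following 72 h at 37 degrees C with compound, KB-V1 cell viability was read by CellTiter-Glo luminescence, medium being phenol-red-free DMEM plus 10% FBS; concentration-response parameters came from normalized, curve-fitted qHTS data.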
# MCF10A rereplic – A quantitative high throughput screen for small molecules that induce DNA re-replication in MCF 10a normal breast cells | Potency, µM (doses to about 46.1 µM), actives largely listed as activators | hit rate 2.9% among 350,000 | MCF 10A DNA re-replication, Hoechst nuclear intensity, 48 h | AID 624296, 2012; further: nearly all actives have a fitted effect of over 50% in size
# Numbers stand for hits; – = inactive; ? = inconclusive; · = no result shown; [ ] = dose if it differs, or a comment. The call rests on the fitted dose curve; in most records, active means well fitted curve in the direction sought with a large enough effect; inconclusive means small, poorly fitted or top-dose-only effect, or another doubt; inactive means no such curve, though single readings can be large; an effect the other way counts as inactive or inconclusive.
SMILES,SW480 rereplic,Gal4-VP16 FLuc,RORgamma inh,KB-3-1 cytotox,KB-V1 cytotox,MCF10A rereplic
Cc1ccc(C(C(=O)NCC2CCCO2)N(C(=O)c2snc(C(N)=O)c2N)c2ccc(C)c(C)c2)o1 (centres undefined),–,–,–,–,?,–
COc1ccc(-n2cnnc2SCc2cnc(-c3ccccc3)s2)cc1,–,–,–,–,16µM,–
COCCCn1c(=NC(C)=O)c(C#N)cc2c(=O)n3cccc(C)c3nc21,5.8µM,–,–,–,–,18µM
CCCOc1ccc(CNC(=O)C2CCN(c3nc4ccccc4nc3C(F)(F)F)CC2)cc1,·,·,·,–,–,·
Cc1cccc(-n2ccnc2SCC(=O)Nc2cccc3ccccc23)c1,·,·,·,–,–,·
CC(C)(C)c1ccc(C(=O)NCCOc2ccccc2)cc1,–,?,8.9µM,–,–,–
Cc1csc(NC(=O)c2cc(C)nc3ccccc23)n1,–,–,11µM,–,?,–
Cc1cc2c(c(=O)n1-c1ccccc1)C1O[C@](c3ccsc3)(Cc3cc(C#N)ccc31)O2,·,–[10 µM],–[10 µM],·,·,·
CCCCc1nc(NCCNC(=O)c2ccccc2)c(C#N)c2c1CSC(C)(C)C2,?,–,–,–,?,?
COc1ccccc1NC(=O)c1cc2ccccc2o/c1=N\O,–,–,?,–,2.6µM,–
C=COCCNC(=S)Nc1cccc(Cl)c1,–,?,6.31µM,–,–,–
COc1ccc(C(=O)NC(=S)NNC(=O)c2cnccn2)cc1,–,–,–,?,–,6.51µM
Nc1cc(=O)[nH]c2c1CCC2,·,·,·,?,–,·
CCOC(=O)c1ccc2nc(NC(=O)C(C)C)sc2c1,–,–,–,–,–,–
CCOc1ccc(OCCSc2nc3ccccc3[nH]2)cc1,–,–,–,–,?,–
CN(CCO)c1cccc2c1S(=O)(=O)N[C@@H](Cc1ccccc1)CO2,·,·,·,–,–,·
O=C(/C=C/c1ccc(Cl)cc1)c1ccc([N+](=O)[O-])o1,?,·,·,?,?,8.2µM
Cc1cccc(C)c1NC(=O)CN(C)c1ccc(C(F)(F)F)cn1,12µM,–,–,–,–,–
O=C1C(=Cc2cccn2-c2ccccc2)C(=O)c2ccccc21,18µM,–,–,–,–,–
COc1ccc(C(=O)CSc2cc(C)nc3nc(C)nn23)cc1OC,–,?,15.8µM,–,?,–
COc1cc2c(C(=O)N3CCN(c4ccc(F)cc4)CC3)cn(CC(C)C)c(=O)c2cc1OC,·,·,·,–,–,·
CC(C)C[C@@H](CC(=O)N[C@H](CC(=O)N[C@@H]1CCCC[C@H]1C(=O)N[C@H](CC(=O)N[C@@H](CCC(=O)O)CC(=O)O)Cc1c[nH]c2ccccc12)C(C)C)NC(=O)[C@@H]1CCCC[C@H]1N,·,–,–,·,·,·
O=C(NC(=S)Nc1ccccc1N1CCCCC1)c1ccc(F)cc1Cl,–,3.2µM,4.5µM,?,?,–
O=C(O)c1ccc(S(=O)(=O)N[C@H](Cc2c[nH]c3ccccc23)C(=O)O)cc1,·,–,–,·,·,·
COc1ccc(NC(=O)CSc2nc(-c3cccs3)cc(C(F)(F)F)n2)cc1OC,·,·,·,9.2µM,?,·
SMILES,SW480 rereplic,Gal4-VP16 FLuc,RORgamma inh,KB-3-1 cytotox,KB-V1 cytotox,MCF10A rereplic
COC(=O)[C@H](COC(C)(C)C)NC(=O)O[C@@H]1C(=O)c2cc(Br)ccc2O[C@H]1c1cccc(OC)c1,·,–,–,·,·,·
CC1=C(C(=O)OCc2ccccc2)C(c2ccc([N+](=O)[O-])cc2)NC(=O)N1CCCCCC(=O)O (centres undefined),–,–,10µM,–,–,–
COc1ccc(C[C@@](C)(N)C(=O)O)cc1OC,–,–,–[2.98 µM],·,·,–
CCN1CCN(c2c(/C=C3\SC(=S)N(Cc4ccco4)C3=O)c(C)c(C#N)c(=O)n2C)CC1,?,?,7.08µM,–,?,?
COc1cc2c(cc1OC)C(c1ccccc1)CN(C)CC2 (centres undefined),–,–,–,·,·,–
Cc1ccc(NC(=S)/N=C(\N)Nc2nc(C)c3cc(C)ccc3n2)c(C)c1,–,7.1µM,7.9µM,–,?,?
COc1ccccc1-c1cccc(-c2nc(C(=O)Nc3nccs3)cc3c2[C@@H](CCO)N(C(=O)CC2CC2)C3)c1,·,·,·,–,?,·
CCN1CCN(c2nc(-c3ccccc3)c3ccccc3n2)CC1,20.6µM,–,–,–,–,14.6µM
Cc1ccc(Nc2c(-c3ccc(N4CCOCC4)cc3)nc3cccc(C)n23)cc1,·,·,·,–,–,·
COC(=O)c1ccc(-c2ccc(OC)c(C3C4C=CCC(C)C4C(=O)N3Cc3ccccc3)c2)cc1 (centres undefined),·,–,–,·,·,·
CCn1cc(-c2cc(C(=O)O)c3ccccc3n2)cn1,–,?,5.62µM,?,?,–
Clc1ccc2nc(-c3ccccc3)[nH]c2c1,·,–,–,·,·,·
CN(C)c1ccc(/C=C/c2c[n+](C)cc3ccccc23)cc1,·,·,·,0.461µM,–,·
COc1cc(NC(=S)NCCc2c[nH]c3ccccc23)c(OC)cc1Cl,–,3.5µM,7.1µM,–,?,–
O=C(c1cccc(N2CCNC2=O)c1)N1CCCC(Nc2cccc(F)c2)C1 (centres undefined),–,–,–,–,–,?
FC(F)(F)c1ccc(Cl)c(NC(=S)N/N=C/c2ccccc2Cl)c1,–,?,2.24µM,–,?,–
O=C(COc1ccc(Cl)cc1)Nc1ccc(-c2nc3ccccc3s2)c(O)c1,·,·,·,–,?,·
Cc1ccc(S(=O)(=O)C(NC(=O)c2ccccc2)=C(Cl)Cl)cc1,?,·,·,?,?,6.51µM
O=c1c2c(nc3c(-c4cccc5ccccc45)c[nH]n13)CCC2,–,–,–,–,–,11.2µM
COc1ccccc1OCc1cc(C(=O)N2CCN(C)C(c3ccccc3)C2)no1 (centres undefined),–,–,–,–,–,–
O=C(OCCN1C(=O)c2cccc3c(N4CCOCC4)ccc(c23)C1=O)c1cccc(Cl)c1,?,–,–,13µM,?,–
Cc1ccc2nc(NC(=O)c3ccc(OCC4CCCO4)cc3)sc2c1 (centres undefined),–,?,4.5µM,?,?,–
CN1CCN(C(=O)c2ccc3c(=O)n(Cc4ccc(Cl)cc4)c(=S)[nH]c3c2)CC1,?,?,7.1µM,–,–,–
CC(Oc1ccc(Br)cc1)C(=O)Nc1nnc(C2CC2)s1 (centres undefined),–,·,·,–,?,–
COc1cccc(-c2csc(N3CCN(C(=S)Nc4cccc(Cl)c4)CC3)n2)c1,–,17.8µM,2.82µM,–,?,–
FC(F)(F)c1nnc2sc(-c3ccccn3)nn12,–,–,?,–,–,–
CN(C)c1ccc(/C=C2\C=Cc3ccccc32)cc1F,·,·,·,–,–,·
CN1c2ccccc2C(C)(C)C12CC(c1cccc(S(=O)(=O)N3CCCC3)c1)=NO2 (centres undefined),–,–,–,?,6.5µM,–
